Marburg entry: qHTS for Inhibitors of binding or entry into cells for Marburg Virus; Marburg virus pseudotype entry/binding inhibition, cell-based; Potency, µM (top dose mostly 49.2 µM), for inactives: at the highest dose activity change, negative = inhibition, usual class: inhibitors; 6.5% of 18,000 active
LASV entry inh: qHTS for Inhibitors of binding or entry into cells for Lassa Virus; 4.1% of 18,000 active; Potency, µM (series often up to 49.2 µM), for inactives: top-dose activity change, negative = inhibition, most hits filed as inhibitors; Lassa virus pseudotyped entry inhibition, cell-based qHTS
Active calls of the source: *; u = inconclusive; x = not tested or not shown; ! = not confirmed by another sample; [ ] = another dose, or the depositor's remark. Shown are actives, neighbours in structure and some others; about 8.6% of the full set was active somewhere. Calls come from the whole dose curve; tested in HEK293 cells. % is set by controls: 0 for no effect and ±100 for the full control effect; potency is the fitted concentration of half-maximal effect.

SMILES | Marburg entry | LASV entry inh
N#Cc1c(NC(=O)c2ccc(F)cc2)sc2c1CCCC2 | 48.6% | 21.3%
COC(=O)C1(C(=O)OC)C[C@@H]2CON=C2[C@@H]1c1ccccc1 | 1.5%[8.59 µM] | -3.3%[8.59 µM]
COC(=O)[C@H](NC(=O)c1cc(-c2ccccc2)nc2ccccc12)c1ccccc1 | 11.9% | u
Oc1cccc[c]1[Hg][Cl] | u | 1µM*
CCCCCCCCCCCC1=C(O)C(=O)C=C(O)C1=O | 6.5% | 28.2µM*!
CC(=O)O[C@H]1C[C@H](O[C@H]2[C@@H](O)C[C@H](O[C@H]3[C@@H](O)C[C@H](O[C@H]4CC[C@@]5(C)[C@H](CC[C@@H]6[C@@H]5C[C@@H](O)[C@]5(C)[C@@H](C7=CC(=O)OC7)CC[C@]65O)C4)O[C@@H]3C)O[C@@H]2C)O[C@H](C)[C@H]1O[C@@H]1O[C@H](CO)[C@@H](O)[C@H](O)[C@H]1O | u | 0.0501µM*
CC[n+]1c(-c2ccccc2)c2cc(N)ccc2c2ccc(N)cc21 | 8.91µM* | u
O=S1(=O)CCSCCN1Cc1cccc(Cl)c1 | 17.9% | x
C(#C[C@@H]1C=C[C@H]2OC(c3ccccc3)OC[C@H]2O1)c1ccccc1 (some centres undefined) | 15.5%[8.59 µM] | 1.9%[8.59 µM]
CCN1CCCC1CNCc1cc2ccc(SC)cc2nc1-c1cc(OC)ccc1OC (centres undefined) | -8.2% | -9.8%
CC1=CC2CC(CCO)OP(=O)(OC1)O2 (centres undefined) | -2.3% | -19.3%
CCOC(=O)CN1C(=O)[C@]2(OCCC=C[C@@H]2C)c2cc(OC)ccc21 | 12.7%[8.59 µM] | -2.3%[8.59 µM]
CCOC(=O)OC[C@H]1O[C@H](c2ccc(C(C)=O)cc2)C=C[C@H]1Oc1ccc(-c2ccccc2)cc1 | 2.8%[8.59 µM] | x
F/C(COc1ccc2c(c1)[nH]c1ccccc12)=C1/CN2CCC1CC2 | 12.6µM* | u
CCN(CC)CC(O)CN1CCCCc2nc(C)c(C)cc21 (centres undefined) | -8.4%[8.59 µM] | -17.4%[8.59 µM]
O=S1(=O)CC(N2CC=CC2)CN1CCc1ccccc1 (centres undefined) | 20.3% | 17.8%
C[C@@](N)(C(=O)O)c1ccc(S(=O)(=O)O)cc1 | 11.2% | 4.4%
CCOC(=O)CN1C(=O)C2(CC(C)=C[C@@H](C)O2)c2c(Br)cccc21 (some centres undefined) | 2.9%[8.59 µM] | 31.5%[8.59 µM]
CN(C)[C@@H]1C(=O)C(C(N)=O)=C(O)[C@@]2(O)C(=O)C3=C(O)c4c(O)cccc4[C@@](C)(O)[C@H]3[C@H](O)[C@@H]12 | u | -23.4%
COc1cc(CN2CCC3(CCC(CNC(=O)c4ccccc4)O3)CC2)cc(OC)c1 (centres undefined) | 12.6µM* | -11.4%
O=C1N(Cc2ccccc2C(F)(F)F)c2ccccc2[C@@]12O[C@H](COc1ccccc1)CC1=C2CCC1 | -23.5%[8.59 µM] | 3.8%[8.59 µM]
COc1ccc(CNc2nc(-c3ccoc3)nc3ccccc23)c(OC)c1 | -24.8% | -9.1%
CSc1ccc2c(c1)N(CCC1CCCCN1C)c1ccccc1S2 (centres undefined) | 7.94µM* | 22.4µM*
CCN(CCNC(=O)[C@H]1C=C(OC)C(=O)C[C@H](c2ccccc2)[C@@H]1C)C(C)=O | -18.2%[8.59 µM] | 3.3%[8.59 µM]
CCCCC1C(=O)N(c2ccccc2)N(c2ccc(O)cc2)C1=O (centres undefined) | 47.6%[17.8 µM] | u
SMILES | Marburg entry | LASV entry inh
O=C(NCc1nnc2n1CCN(Cc1cc(F)cc(F)c1)CC2)c1cccc(F)c1 | 5.01µM* | u
CCOC(=O)N1CCN(Cc2ccc3c(c2)CN(C(=O)c2cc(-c4ccccc4)on2)CCO3)CC1 | -27.5% | u
COC(=O)N[C@H](CC(C)=O)c1ccc(Cl)cc1 | 2.9%[8.59 µM] | -20.9%[8.59 µM]
C[C@@H]1CC[C@H]2C(=O)N(Cc3ccccc3)C[C@H](O)CN2[C@@H]1c1ccc(Br)cc1 | 2.9%[8.59 µM] | -0.6%[8.59 µM]
COC(=O)c1ccc(CN2CCC3(CCC(CNC(=O)c4ccccc4)O3)CC2)cc1 (centres undefined) | 7.1% | -8.8%
COc1cc2c3cc1Oc1cc(ccc1O)C[C@@H]1c4c(cc(OC)c(O)c4Oc4ccc(cc4)C[C@@H]3N(C)CC2)CC[N+]1(C)C | 1.0% | -9.0%
C[C@H]1CN(C2CCCCC2)C(=O)[C@H]1CC(=O)Nc1ccccc1 | 18.9% | -25.2%
Nc1nc(N)c(N=O)c(OCC2CCCCC2)n1 | 11.2µM* | -4.5%
CCn1nc(C)cc1C(=O)NCC1Cc2cc(C)cc(-c3ccccc3C(=O)OC)c2O1 (centres undefined) | -18.7% | -11.3%
CCN(CC)C(=O)c1cc(S(=O)(=O)Cc2ccccc2)c(N2CCC(c3ccccc3)CC2)cc1N(CC)CCN(C)C | 5.01µM* | 14.1µM*
COC(=O)C1CCCCN1Cc1ccc2c(c1)CN(C1CCSCC1)CCO2 (centres undefined) | -25.4% | -17.7%
O[C@@H](CNC[C@H](O)[C@H]1CCc2cc(F)ccc2O1)[C@@H]1CCc2cc(F)ccc2O1 | 10µM* | u
c1ccc(C2NCCc3c2[nH]c2ccccc32)cc1 (centres undefined) | 22.5%[8.59 µM] | 14.3%[8.59 µM]
C[C@@]12CCC=C[C@H]1[C@H](c1ccccc1Br)N(Cc1ccccc1)C2=O | 20µM* | -26.3%
CSc1ncnc2c1ncn2C1OC(CO)C(O)C1O (centres undefined) | 0.501µM* | 0.355µM*
CC(=O)C1=C(C)N(Cc2ccccc2)C(=O)NC1c1ccc(Br)cc1 (centres undefined) | -4.3%[8.59 µM] | u
CS(=O)(=O)CCNCc1nc(-c2ccc3ncnc(Nc4ccc(F)c(Cl)c4)c3c2)cs1 | u | -29.8%
CN1CCCN(C(c2ccccc2)c2ccc(Cl)cc2)CC1 (centres undefined) | 7.08µM* | 22.4µM*
Cc1ccccc1-c1nc(NCCN2CCOCC2)c2ccccc2n1 | -15.6% | -2.9%
CO[C@H]1C[C@H](O[C@@H]2/C(C)=C/C[C@@H]3C[C@@H](C[C@]4(CC[C@H](C)[C@@H](C5CCCCC5)O4)O3)OC(=O)[C@@H]3C=C(C)/C(=N/O)[C@H]4OC/C(=C\C=C\[C@@H]2C)[C@]43O)O[C@@H](C)[C@@H]1O | 6.6% | -13.5%
CC1(C)CN(Cc2ccccc2)C(=O)[C@@H]1CC(=O)Nc1ccc(Br)cc1 | -28.5% | -10.0%
COCOCCn1cc(CN2CCS(=O)(=O)N(Cc3ccc(-c4cccc(N(C)C)c4)cc3)C(C)C2=O)nn1 (centres undefined) | 9.2% | 18.0%
CO[C@H]1[C@H](NC(=O)c2cccs2)c2ccccc2C12CCN(Cc1cccn1-c1cccnc1)CC2 | -6.9% | -0.4%
CCc1cc2c(nc1CC)CCN(CCC(C)=NO[C@@H]1O[C@H](COC(C)=O)[C@@H](OC(C)=O)[C@H](OC(C)=O)[C@@H]1OC(C)=O)C2 | -19.1%[8.59 µM] | 5.4%[8.59 µM]
C[C@]12CC[C@@H]3c4ccc(O)cc4CC[C@H]3[C@@H]1CC[C@@H]2OC(=O)CCC1CCCC1 | 19.7% | 28.2µM*!
SMILES | Marburg entry | LASV entry inh
COc1cc(C(CCN2CCOCC2)c2c(OC)cc(OC)c3ccc(=O)oc23)cc(OC)c1OC (centres undefined) | -11.7% | -23.4%
COc1ccc(NC(=O)c2ccc(-c3ccc(-c4noc(C)n4)cc3C)cc2)cc1N1CCN(C)CC1 | 6.31µM* | 15.8µM*
O=C(N/N=C\c1ccccc1O)c1ccccc1O | 7.08µM* | 7.94µM*
OC1(c2cccnc2)CCN(Cc2ccc3c(c2)CN(Cc2ccc(Cl)cc2)CCO3)CC1 | 4.2% | 6.1%
COC(=O)[C@@]1(O)C[C@@H]2O[C@@]1(C)n1c3ccccc3c3c4c(c5c6ccccc6n2c5c31)C(=O)NC4 | 14.1µM* | -19.6%
COC(=O)N[C@@H](C=Cc1ccccc1)[C@@H](C)[N+](=O)[O-] | 2.4%[8.59 µM] | -8.7%[8.59 µM]
CO[C@@H]1[C@@H](O[C@@H]2O[C@H](C)[C@@H](O[C@H]3C[C@@](C)(O)[C@@H](O)[C@H](C)O3)[C@H](N(C)C)[C@H]2O)[C@@H](CC=O)C[C@@H](C)[C@@H](O[C@@H]2CC[C@H](N(C)C)[C@@H](C)O2)/C=C/C=C/C[C@@H](C)OC(=O)C[C@H]1O | u | 9.7%[17.8 µM]
CC(C)CON=C1C[C@@H](O)[C@@H](O)[C@@H]2[C@H]3C(=O)N(C4CCCCC4)C(=O)[C@@H]3CC[C@@H]12 | -20.1%[8.59 µM] | x
O=[N+]([O-])c1ccc(O)c2ncccc12 | 15.8µM* | 11.2µM*
N#CC(C#N)=NNc1ccc(OC(F)(F)F)cc1 | 3.16µM* | 1.26µM*
CCCCN1CCC(CCC(=O)c2cc(Cl)c(N)cc2OC)CC1 | 11.2µM* | 28.2µM*!
CC(CN1CCc2nnc(CNC(=O)c3cccc(F)c3)n2CC1)c1ccccc1 (centres undefined) | -8.9% | -0.3%
O=C1CCCC2=C1[C@H]1O[C@](CCCCN3C(=O)c4ccccc4C3=O)(Cc3ccccc31)O2 | -1.7%[8.59 µM] | -8.3%[8.59 µM]
Cc1cc(O)cc(C)c1C=Cc1cncc(-c2nn[nH]n2)c1 | -16.2% | 37.5%
CC(=O)OC[C@H]1O[C@H](C#CC(C)(C)C)C=C[C@H]1OC(C)=O | 16.1%[8.59 µM] | 19.5%[8.59 µM]

High-throughput results deposited in PubChem BioAssay by National Center for Advancing Translational Sciences (NCATS).
